Experimental data from PubChem BioAssay AID1035475 (Broad Institute, 2014).
Measured potencies and affinities stand elsewhere. Records with an inconclusive call do not appear. Activity calls are given as the source filed them.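 The calls were made as follows: active = fluorescent signal drops by 40% or more, counted as a hit; inconclusive = no clear call, values can overlap the other calls; inactive = the rest, including any activity in the opposite direction.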

Experiment: blockers of FN fibrillogenesis by fibroblasts – AH1F cells, Alexa488-FN fluorescence, cherry-picks, dose response (AID 1035475);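 also: AH1F fibroblasts incorporating labeled fibronectin into their extracellular matrix; 0% = neutral control wells and -100% = wells without labeled fibronectin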
Conditions: Alexa488-fibronectin deposition fluorescence, overnight; series mostly up to 35 µM; activity change, negative = inhibition: at the top concentration

SMILES	activity change, negative = inhibition
C[C@@H]1CN([C@@H](C)CO)C(=O)c2cc(-c3ccncc3)cnc2O[C@@H]1CN(C)C(=O)Cc1cccnc1	44.5% (inactive)
NC(=O)C1=C[C@H](c2coc3ccccc3c2=O)C[C@H](OCCCCO)O1	22% (inactive)
CSc1ccccc1C(=O)C1CCCN(C(=O)CCc2cccnc2)C1 (stereo not given)	0.764% (inactive)
O=c1c2cc(N3CCOCC3)ccc2[nH]c(=S)n1Cc1ccc(Cl)cc1	-36.2% (inactive)
CCOC(=O)c1cnc(SCc2nc(N)nc(Nc3ccc(OC)cc3)n2)nc1N	-30.6% (inactive)
O=S(=O)(c1ccccc1F)N1CC[C@H]2[C@H](CO)Nc3ccc(-c4cccc(F)c4)cc3[C@H]21	11.5% (inactive)
O=S(=O)(c1cccc(F)c1)N1CC[C@@H]2[C@H]1c1cc(-c3cccc(F)c3)ccc1N[C@@H]2CO	10.5% (inactive)
C[C@H](CO)N1C[C@H](C)[C@@H](CN(C)C(=O)c2cccc(F)c2)Oc2ncc(-c3ccccc3)cc2C1=O	20.2% (inactive)
Cc1cc(C)n2ncc(C(=O)NCc3ccc(Cl)cc3)c2n1	-4.49% (inactive)
C[C@@H]1CN([C@@H](C)CO)C(=O)c2cc(NC(=O)CCCN(C)C)ccc2O[C@@H]1CN(C)Cc1ccc(-c2ccccc2)cc1	22.1% (inactive)
CO[C@H]1CN(C)C(=O)c2cc(NC(=O)Nc3ccc(Cl)c(Cl)c3)ccc2OC[C@H](C)NC[C@@H]1C	-15.6% (inactive)
C[C@H](O)C#Cc1ccc2c(c1)O[C@H](CN(C)C)[C@@H](C)CN([C@H](C)CO)S2(=O)=O	38.2% (inactive)
N#C[C@@H]1[C@@H](c2ccccc2C2=CCCCC2)[C@H](CO)N1S(=O)(=O)c1ccccc1	23.1% (inactive)
OC(CNC1CCCc2ccccc21)COc1c(Cl)cccc1Cl (stereo not given)	-2.1% (inactive)
COc1ccc(CN(C2CCCC2)S(=O)(=O)c2ccc(-n3cnnn3)cc2)cc1OC	-21.3% (inactive)
COC(=O)C[C@H]1CC[C@@H]2[C@H](COc3ccc(NC(=O)Cc4cccs4)cc3C(=O)N2C)O1	10.4% (inactive)
COc1cccc(CN2CCN(C(=O)c3ccc(-c4ccccc4)cc3)CC2)c1OC	-21.9% (inactive)
O=S(=O)(c1ccccc1F)N1CC[C@@H]2[C@H]1c1cc(-c3cccc(F)c3)ccc1N[C@@H]2CO	30.4% (inactive)

SMILES	activity change, negative = inhibition
COC(=O)c1c(NC(=O)CN2CCN(c3ccccc3Cl)CC2)sc(C)c1C	-27.9% (inactive)
COc1cccc(S(=O)(=O)N2CC[C@@H]3[C@H]2c2cc(-c4ccc(C#N)cc4)ccc2N[C@@H]3CO)c1	-9.22% (inactive)
O=C(Nc1ccccc1F)N1C[C@@H]2[C@H](c3ccccc31)[C@H](CO)N2C(=O)C1CC1	28.6% (inactive)
O=C(CCC(=O)c1cccs1)NCc1cccnc1	-16.4% (inactive)
C[C@H](O)C#Cc1ccc2c(c1)O[C@H](CN(C)C)[C@@H](C)CN([C@@H](C)CO)S2(=O)=O	31.3% (inactive)
COCC(=O)Nc1ccc2c(c1)C(=O)N(C)[C@@H]1CC[C@H](CC(=O)NCc3ccccc3Cl)O[C@H]1CO2	32.7% (inactive)
Cc1cc(C)c(S(=O)(=O)Nn2cnnc2)c(C)c1	-8.32% (inactive)
CCOc1ccccc1NC(=O)c1c(NC(=O)CCC(=O)O)sc2c1CCCCC2	-7.79% (inactive)
Cc1ccc(S(=O)(=O)N2CC[C@H]3[C@H](CO)Nc4ccc(-c5cccc(C(=O)N(C)C)c5)cc4[C@H]32)cc1	-23.6% (inactive)
CO[C@@H]1CN(C)C(=O)c2cc(NC(=O)Nc3ccc(Cl)c(Cl)c3)ccc2OC[C@H](C)NC[C@@H]1C	28.4% (inactive)
COC(=O)C[C@H]1CC[C@@H]2[C@@H](COc3ccc(NC(=O)Cc4cccs4)cc3C(=O)N2C)O1	33% (inactive)
CC1CN(C(=O)c2cc3c(=O)n4ccccc4nc3n2C)CC(C)O1 (stereo not given)	-7.05% (inactive)
N#C[C@H]1[C@@H](c2ccccc2C2=CCCCC2)[C@H](CO)N1S(=O)(=O)c1ccccc1	34.4% [at 30 µM] (inactive)
COc1cccc(CNC(=O)CCc2nnc3ccc(NCCCN4CCCC4=O)nn23)c1	-9.03% (inactive)
CCN(Cc1ccncc1)C(=O)c1ccc2c(c1)S(=O)(=O)c1ccccc1C2=O	-11.4% (inactive)
C[C@@H]1CN([C@@H](C)CO)C(=O)c2cc(-c3ccccc3)cnc2O[C@@H]1CN(C)Cc1ccccc1	15.3% (inactive)
CO[C@@H]1CN(C)C(=O)c2ccc(NC(=O)c3ccc(-c4ccccc4)cc3)cc2OC[C@@H](C)NC[C@@H]1C	6.9% (inactive)
